Results filed as inconclusive are left out. Activity calls are given as the source filed them. How the source made its calls, unless noted: active means hit-call score of the fitted dose curve at least 0.9, where 1 is the maximum; inactive means score below 0.9.

Assay [1] has as its target Paired box protein Pax-6 (Homo sapiens) (UniProt P26367). The assay can be described thus: ATG_Pax6_CIS: Attagene CIS-FACTORIAL HepG2 Assay for human Paired Box 6 (PAX6) (AID 2282956). The following applies: HepG2 CIS-FACTORIAL PAX6 reporter transcription, RNA readout; actives raise or lower the signal. A digest of the protocol: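 Read-out is reporter transcript level, measured by RT-PCR with fluorescent primer extension and capillary electrophoresis after 24 h dosing of transfected HepG2 cells. Activity in either direction fitted relative to DMSO control.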

A short description of assay [2]: ATG_PXRE_CIS: Attagene CIS-FACTORIAL HepG2 Assay for human Pregnane X Receptor Element (PXRE) (AID 2282957). Conditions: HepG2 Attagene CIS-FACTORIAL PXRE reporter, mRNA; actives raise or lower the signal. The method in brief: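 Fluorescent capillary electrophoresis of amplified reporter cDNA gave the signal, collected 24 h after dosing HepG2 cells that held transfected cis-element reporter constructs.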

The nature of assay [3]: ATG_PPRE_CIS: Attagene CIS-FACTORIAL HepG2 Assay for human Peroxisome Proliferator-activated Response Element (PPRE) (AID 2282958). The following applies: HepG2 PPRE cis-element reporter, Attagene transcription factor profiling; actives raise or lower the signal. A digest of the protocol: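 Transcript-level reporter induction in transfected HepG2 cells after 24 h chemical exposure, quantified by fluorescence from RT-PCR products separated by capillary electrophoresis.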

Assay [4] in a line: ATG_RORE_CIS: Attagene CIS-FACTORIAL HepG2 Assay for human RAR-related Orphan Receptor Element (RORE) (AID 2282959). The following applies: HepG2 Attagene cis-factorial RORE reporter, mRNA; actives raise or lower the signal. A digest of the protocol:
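Multiplexed reporter assay measuring mRNA induction from a cis promoter element in transiently transfected HepG2 cells after 24 h treatment. Detection via RT-PCR and capillary electrophoresis fluorescence; DMSO serves as baseline.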

The nature of assay [5]: ATG_Sox_CIS: Attagene CIS-FACTORIAL HepG2 Assay for human SRY-box transcription factor (SOX) (AID 2282960). Conditions: HepG2 Attagene cis-factorial SOX reporter, mRNA; actives raise or lower the signal. The method in brief:
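Cells were transfected with reporter constructs under cis-regulatory promoters, then exposed to chemicals for 24 h. Reporter transcripts were quantified by fluorescence after RT-PCR and capillary electrophoresis; activity was fitted in both directions against DMSO.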

The target in assay [6] is Transcription factor Sp1 (Homo sapiens) (UniProt P08047). The assay is described as follows: ATG_Sp1_CIS: Attagene CIS-FACTORIAL HepG2 Assay for human Specificity Protein 1 (Sp1) (AID 2282961). The following applies: HepG2 Sp1 cis-reporter transcription, actives raise or lower the signal. The method in brief:
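Measures mRNA induction of an Sp1-linked reporter in HepG2 cells 24 h post-dosing. Multiplexed reporters read by RT-PCR and capillary electrophoresis; DMSO serves as negative control and baseline.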

Assay [7] is described as follows: ATG_SREBP_CIS: Attagene CIS-FACTORIAL HepG2 Assay for human Sterol Regulatory Element Binding (SREBP) (AID 2282962). Conditions: HepG2 Attagene cis-factorial SREBP reporter, mRNA; actives raise or lower the signal. A digest of the protocol: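 Endogenous SREBP activity read as cis-element-driven reporter transcript in transiently transfected HepG2, 24 h post-dosing; quantified via RT-PCR plus capillary electrophoresis of fluorescent fragments. Gain or loss of signal fitted relative to DMSO baseline.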

For assay [8], the target named is Signal transducer and activator of transcription 3 (Homo sapiens) (UniProt P40763). The assay can be described thus: ATG_STAT3_CIS: Attagene CIS-FACTORIAL HepG2 Assay for human Signal Transducer and Activator of Transcription 3 (STAT3) (AID 2282963). The following applies: HepG2, Attagene cis-factorial STAT3 reporter transcription; actives raise or lower the signal. A digest of the protocol:
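Readout: fluorescent reporter mRNA fragments resolved by capillary electrophoresis. Setup: HepG2 transfected with MRTUs reporting endogenous transcription-factor activity, dosed 24 h. Gain or loss of signal fitted bidirectionally against DMSO control.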

Assay [9] can be described thus: ATG_TA_CIS: Attagene CIS-FACTORIAL HepG2 Assay for human TA Basal Promoter (AID 2282964). Conditions: HepG2 Attagene CIS-factorial TA basal promoter reporter; actives raise or lower the signal. A digest of the protocol: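 Transfected HepG2, 24 h compound exposure; RNA → RT-PCR → FAM primer extension → HpaI cut → CE fluorescence. Gain/loss-of-signal fitted against DMSO negative control. Background-control readout.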

A short description of assay [10]: ATG_TCF_b_cat_CIS: Attagene CIS-FACTORIAL HepG2 Assay for human T-Cell-Factor with beta-catenin (TCF/b-cat) (AID 2282965). Conditions: HepG2 TCF/beta-catenin cis-reporter transcription, actives raise or lower the signal. A digest of the protocol: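 HepG2, transient MRTU transfection, cis-element-driven reporters (endogenous TFs). 24 h compound exposure. Readout: reporter mRNA by RT-PCR + 6-FAM primer extension, HpaI digest, capillary electrophoresis. Gain/loss fit vs DMSO baseline.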

Assay [11] in a line: ATG_TAL_CIS: Attagene CIS-FACTORIAL HepG2 Assay for human TAL Basal Promoter (AID 2282966).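 Further: background control endpoint measuring basal TAL promoter reporter mRNA not a specific factor.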 The following applies: HepG2 Attagene cis-factorial TAL promoter reporter; actives raise or lower the signal. The method in brief: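 Transiently transfected HepG2 (cis-regulated reporter units), 24 h treatment, mRNA read by fluorescent CE after RT-PCR; bidirectional fit, DMSO baseline.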

Assay [12] in a line: ATG_TGFb_CIS: Attagene CIS-FACTORIAL HepG2 Assay for human Transforming Growth Factor (TGF) (AID 2282967). The following applies: HepG2 Attagene CIS TGFb reporter, mRNA transcription; actives raise or lower the signal. The method in brief: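 Readout: fluorescently labeled reporter cDNA fragments resolved by capillary electrophoresis after RT-PCR. Transfected HepG2 cells dosed for 24 h; endogenous TF activity at TGFB1-linked cis element; gain or loss fitted relative to DMSO.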

Assay [13] in a line: ATG_VDRE_CIS: Attagene CIS-FACTORIAL HepG2 Assay for human Vitamin D Receptor Element (VDRE) (AID 2282968). The following applies: HepG2 VDRE cis-reporter transcription, actives raise or lower the signal. The method in brief:
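Transient MRTU transfection of HepG2, 24 h compound exposure. Readout: reporter transcripts via RT-PCR and capillary electrophoresis, fluorescence. Bidirectional fit vs DMSO.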

Assay [14] addresses Nuclear receptor subfamily 1 group I member 3 (Homo sapiens) (UniProt Q14994). The assay is described as follows: ATG_CAR_TRANS: Attagene TRANS-FACTORIAL HepG2 Assay for human Constitutive Androstane Receptor (CAR) (AID 2282969; active means hit-call score of the fitted dose curve at least 0.9, where 1 is the maximum;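 further: activators raise reporter mRNA above DMSO so AC50 marks induction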). Conditions: HepG2 Attagene TRANS-FACTORIAL CAR reporter. A digest of the protocol:
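Transiently transfected HepG2, multiplex TRANS reporters (CAR-Gal4 chimera driving GAL4-UAS reporter). 24 h dosing. Readout: reporter transcript by RT-PCR + capillary electrophoresis, fluorescence intensity; positive direction vs DMSO.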

In assay [15] the target is Steroid hormone receptor ERR1 (Homo sapiens) (UniProt P11474). The assay is described as follows: ATG_ERRa_TRANS: Attagene TRANS-FACTORIAL HepG2 Assay for human Estrogen-Related Receptor alpha (ERRa) (AID 2282971; active means hit-call score of the fitted dose curve at least 0.9, where 1 is the maximum). The following applies: HepG2 Attagene TRANS reporter, ERRa transactivation. A digest of the protocol: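 HepG2 cells transiently transfected with multiplexed GAL4-UAS reporter units reading chimeric ERRa-Gal4 activity; 24 h compound exposure. Reporter mRNA measured by RT-PCR, 6-FAM labelling, HpaI digest and capillary electrophoresis; gain of signal fitted versus DMSO baseline.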

The target in assay [16] is X-box-binding protein 1 (Homo sapiens) (UniProt P17861). The assay can be described thus: ATG_Xbp1_CIS: Attagene CIS-FACTORIAL HepG2 Assay for human X-box Binding Protein 1 (XBP1) (AID 2282972). The following applies: HepG2 XBP1 cis-element reporter, Attagene multiplex; actives raise or lower the signal. The method in brief: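 Reporter transcripts were quantified by RT-PCR with fluorescent primer extension and capillary electrophoresis after 24 h chemical exposure. Cells: transiently transfected HepG2 carrying cis-regulated reporter constructs; data fitted bidirectionally relative to DMSO.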

A short description of assay [17]: ATG_M_19_TRANS: Attagene TRANS-FACTORIAL HepG2 Assay for M19 Transcription Factor (Internal Marker) (AID 2282974; active means hit-call score of the fitted dose curve at least 0.9, where 1 is the maximum). The following applies: HepG2 Attagene TRANS-FACTORIAL M19 internal marker reporter. The method in brief:
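After transfection of HepG2 with GAL4-UAS-driven reporter constructs, cells are dosed for 24 h. Total RNA is reverse-transcribed, reporter sequences PCR-amplified and labelled, then HpaI-digested and sized by capillary electrophoresis.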

Assay [18] deals with Estrogen-related receptor gamma (Homo sapiens) (UniProt P62508). The assay can be described thus: ATG_ERRg_TRANS: Attagene TRANS-FACTORIAL HepG2 Assay for human Estrogen-Related Receptor gamma (ERRg) (AID 2282977; active means hit-call score of the fitted dose curve at least 0.9, where 1 is the maximum;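 further: hits increase reporter signal over DMSO so potencies reflect activators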). The following applies: HepG2 Attagene TRANS reporter, ERRg transactivation. A digest of the protocol:
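Exogenous NR-Gal4 chimera activity was assessed in HepG2 cells bearing transfected GAL4-UAS reporters. After 24 h dosing, total RNA underwent RT-PCR, fluorescent primer extension and HpaI digestion before capillary electrophoresis, with gain of signal scored against DMSO.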

For assay [19], the target named is Estrogen receptor (Homo sapiens) (UniProt P03372). The assay can be described thus: ATG_ERa_TRANS: Attagene TRANS-FACTORIAL HepG2 Assay for human Estrogen Receptor alpha (ERa) (AID 2282970; active means hit-call score of the fitted dose curve at least 0.9, where 1 is the maximum). The following applies: HepG2 Attagene TRANS ERa GAL4 reporter, mRNA. The method in brief:
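One of 30 multiplexed endpoints from a HepG2 TRANS system, this one reports ERa-Gal4-driven reporter mRNA. Transcripts were quantified 24 hours post-dosing by fluorescent RT-PCR and capillary electrophoresis, with activity scored as induction over DMSO.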

Assay [20] can be described thus: ATG_GAL4_TRANS: Attagene TRANS-FACTORIAL HepG2 Assay for GAL4 (Internal Marker) (AID 2282976; active means hit-call score of the fitted dose curve at least 0.9, where 1 is the maximum). The following applies: HepG2 Attagene TRANS GAL4 internal marker reporter. A digest of the protocol: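 HepG2 cells transiently transfected with multiplexed GAL4-UAS reporter constructs were dosed for 24 h. Reporter mRNA was measured by RT-PCR, 6-FAM primer extension, HpaI digestion and capillary electrophoresis, and gain of signal was fitted relative to DMSO.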

Sequence of X-box-binding protein 1 (Homo sapiens) (P17861 whole entry, looked up): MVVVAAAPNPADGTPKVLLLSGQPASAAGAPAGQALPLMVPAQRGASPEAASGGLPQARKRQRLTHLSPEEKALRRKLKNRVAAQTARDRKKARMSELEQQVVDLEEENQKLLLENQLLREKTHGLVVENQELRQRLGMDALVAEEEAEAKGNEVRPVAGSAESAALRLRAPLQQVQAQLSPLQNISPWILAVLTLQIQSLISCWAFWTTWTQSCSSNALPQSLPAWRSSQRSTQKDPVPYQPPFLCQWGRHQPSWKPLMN
Sequence of Signal transducer and activator of transcription 3 (Homo sapiens) (P40763 whole entry, looked up, the tested form may be a part): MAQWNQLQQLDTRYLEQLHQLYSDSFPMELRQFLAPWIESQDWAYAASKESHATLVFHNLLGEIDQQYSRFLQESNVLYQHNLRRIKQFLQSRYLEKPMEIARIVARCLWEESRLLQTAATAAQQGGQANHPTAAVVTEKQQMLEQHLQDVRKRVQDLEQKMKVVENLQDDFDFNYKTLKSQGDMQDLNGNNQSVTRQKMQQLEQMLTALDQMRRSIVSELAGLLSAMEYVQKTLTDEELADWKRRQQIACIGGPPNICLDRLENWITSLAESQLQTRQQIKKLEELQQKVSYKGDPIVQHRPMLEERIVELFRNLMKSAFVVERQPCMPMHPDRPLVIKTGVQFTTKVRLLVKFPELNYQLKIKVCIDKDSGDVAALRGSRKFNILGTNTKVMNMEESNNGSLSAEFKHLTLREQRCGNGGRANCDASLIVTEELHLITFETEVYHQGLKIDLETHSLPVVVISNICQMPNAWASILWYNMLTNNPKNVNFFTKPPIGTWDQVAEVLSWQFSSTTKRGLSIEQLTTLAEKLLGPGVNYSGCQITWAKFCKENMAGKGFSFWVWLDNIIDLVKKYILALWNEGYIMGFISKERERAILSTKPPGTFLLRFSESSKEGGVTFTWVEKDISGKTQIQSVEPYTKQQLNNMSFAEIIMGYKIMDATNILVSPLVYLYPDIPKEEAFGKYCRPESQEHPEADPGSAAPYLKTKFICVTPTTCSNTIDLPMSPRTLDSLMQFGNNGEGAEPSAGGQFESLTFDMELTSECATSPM
Sequence of Nuclear receptor subfamily 1 group I member 3 (Homo sapiens) (Q14994 whole entry, looked up, the tested form may be a part): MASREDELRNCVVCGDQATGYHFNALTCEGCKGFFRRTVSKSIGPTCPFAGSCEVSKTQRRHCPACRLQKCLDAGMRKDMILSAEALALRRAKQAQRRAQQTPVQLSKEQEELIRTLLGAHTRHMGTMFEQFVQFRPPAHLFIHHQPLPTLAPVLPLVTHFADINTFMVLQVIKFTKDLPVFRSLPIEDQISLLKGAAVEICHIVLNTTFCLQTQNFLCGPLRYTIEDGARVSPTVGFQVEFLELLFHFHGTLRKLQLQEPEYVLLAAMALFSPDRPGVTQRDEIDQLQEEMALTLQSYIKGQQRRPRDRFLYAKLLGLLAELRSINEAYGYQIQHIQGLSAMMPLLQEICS
Sequence of Estrogen-related receptor gamma (Homo sapiens) (P62508 whole entry, looked up, the tested form may be a part): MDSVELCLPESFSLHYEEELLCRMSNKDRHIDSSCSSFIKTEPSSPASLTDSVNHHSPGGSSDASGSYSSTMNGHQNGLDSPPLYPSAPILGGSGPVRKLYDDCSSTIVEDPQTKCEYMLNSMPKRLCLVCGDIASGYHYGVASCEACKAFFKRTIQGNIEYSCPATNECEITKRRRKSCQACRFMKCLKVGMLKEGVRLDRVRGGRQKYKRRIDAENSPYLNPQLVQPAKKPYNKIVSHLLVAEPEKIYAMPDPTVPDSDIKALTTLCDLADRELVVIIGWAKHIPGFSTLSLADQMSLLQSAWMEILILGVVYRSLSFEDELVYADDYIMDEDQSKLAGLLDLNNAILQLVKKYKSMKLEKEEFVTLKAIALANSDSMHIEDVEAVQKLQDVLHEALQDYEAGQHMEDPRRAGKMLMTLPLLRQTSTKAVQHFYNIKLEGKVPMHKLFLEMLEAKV
Sequence of Steroid hormone receptor ERR1 (Homo sapiens) (P11474 whole entry, looked up, the tested form may be a part): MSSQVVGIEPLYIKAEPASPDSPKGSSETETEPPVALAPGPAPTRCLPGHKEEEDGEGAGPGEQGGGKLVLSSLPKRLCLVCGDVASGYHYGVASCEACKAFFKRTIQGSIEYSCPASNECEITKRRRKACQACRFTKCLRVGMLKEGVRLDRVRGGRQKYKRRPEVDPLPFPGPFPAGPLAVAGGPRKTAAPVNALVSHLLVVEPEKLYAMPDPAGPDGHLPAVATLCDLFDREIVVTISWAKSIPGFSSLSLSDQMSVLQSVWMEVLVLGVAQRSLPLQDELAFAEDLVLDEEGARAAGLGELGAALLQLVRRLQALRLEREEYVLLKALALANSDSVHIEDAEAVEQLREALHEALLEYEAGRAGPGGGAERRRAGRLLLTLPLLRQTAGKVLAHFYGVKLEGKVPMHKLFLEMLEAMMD
Sequence of Transcription factor Sp1 (Homo sapiens) (P08047 whole entry, looked up): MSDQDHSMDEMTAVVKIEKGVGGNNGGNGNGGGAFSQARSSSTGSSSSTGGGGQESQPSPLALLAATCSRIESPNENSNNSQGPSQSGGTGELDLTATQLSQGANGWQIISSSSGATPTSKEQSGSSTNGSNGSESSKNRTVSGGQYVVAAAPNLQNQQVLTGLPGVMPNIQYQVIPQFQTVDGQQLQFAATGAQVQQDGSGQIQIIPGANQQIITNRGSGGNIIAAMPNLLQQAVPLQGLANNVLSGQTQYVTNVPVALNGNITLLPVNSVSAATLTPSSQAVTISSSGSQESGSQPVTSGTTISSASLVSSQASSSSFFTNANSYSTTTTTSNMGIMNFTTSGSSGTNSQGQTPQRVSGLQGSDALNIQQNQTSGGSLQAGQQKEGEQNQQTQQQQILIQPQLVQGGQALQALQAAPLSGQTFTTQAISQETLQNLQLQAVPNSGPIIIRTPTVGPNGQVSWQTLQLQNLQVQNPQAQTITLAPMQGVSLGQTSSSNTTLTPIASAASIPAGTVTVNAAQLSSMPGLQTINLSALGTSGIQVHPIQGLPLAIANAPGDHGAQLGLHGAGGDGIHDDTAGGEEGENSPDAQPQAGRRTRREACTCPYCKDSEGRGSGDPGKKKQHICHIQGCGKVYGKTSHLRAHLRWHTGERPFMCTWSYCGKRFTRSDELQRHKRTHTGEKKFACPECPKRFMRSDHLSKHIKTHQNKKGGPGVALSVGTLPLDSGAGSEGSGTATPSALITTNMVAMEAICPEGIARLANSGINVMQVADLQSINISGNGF
Sequence of Paired box protein Pax-6 (Homo sapiens) (P26367 whole entry, looked up): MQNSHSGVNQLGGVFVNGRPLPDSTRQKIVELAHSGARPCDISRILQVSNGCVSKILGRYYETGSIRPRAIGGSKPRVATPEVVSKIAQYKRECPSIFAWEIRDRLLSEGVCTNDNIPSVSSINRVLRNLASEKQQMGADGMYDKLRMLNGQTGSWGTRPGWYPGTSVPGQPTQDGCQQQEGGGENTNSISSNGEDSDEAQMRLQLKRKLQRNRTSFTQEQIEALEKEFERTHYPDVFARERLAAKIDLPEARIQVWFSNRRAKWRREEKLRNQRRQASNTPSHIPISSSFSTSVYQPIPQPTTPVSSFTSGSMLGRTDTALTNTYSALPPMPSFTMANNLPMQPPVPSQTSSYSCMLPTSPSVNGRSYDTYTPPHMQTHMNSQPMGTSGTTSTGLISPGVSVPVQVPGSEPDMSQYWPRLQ
Sequence of Estrogen receptor (Homo sapiens) (P03372 whole entry, looked up, the tested form may be a part): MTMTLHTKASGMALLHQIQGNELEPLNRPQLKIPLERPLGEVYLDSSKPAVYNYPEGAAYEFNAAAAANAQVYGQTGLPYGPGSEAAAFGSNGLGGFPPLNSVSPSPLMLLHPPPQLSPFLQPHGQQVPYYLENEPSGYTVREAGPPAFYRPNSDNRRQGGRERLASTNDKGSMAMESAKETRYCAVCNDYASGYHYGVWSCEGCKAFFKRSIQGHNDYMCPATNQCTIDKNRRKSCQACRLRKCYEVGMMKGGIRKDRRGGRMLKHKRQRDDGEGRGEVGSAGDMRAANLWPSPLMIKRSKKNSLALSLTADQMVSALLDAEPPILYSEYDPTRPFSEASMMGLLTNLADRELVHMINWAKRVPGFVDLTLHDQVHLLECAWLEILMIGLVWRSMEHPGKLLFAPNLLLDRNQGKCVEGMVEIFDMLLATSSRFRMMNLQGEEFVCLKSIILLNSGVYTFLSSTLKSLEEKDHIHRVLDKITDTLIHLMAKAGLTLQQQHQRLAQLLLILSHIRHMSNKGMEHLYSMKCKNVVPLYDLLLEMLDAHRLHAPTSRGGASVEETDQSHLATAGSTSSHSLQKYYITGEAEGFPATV

In the case of `COCCOCCOCCOCCOCCO`, the result in assay [1], in [2], in [3], in [4], in assay [5] and in assay [6] was inactive. In addition, the call in [7], in [8], in [9], in [10], in [11] and in [12] was inactive. The call in assay [13], in [14], in assay [15], in assay [16], in assay [17] and in assay [18] was inactive.

As for `O=C1OC2(c3cc(Br)c(O)c(Br)c3Oc3c2cc(Br)c(O)c3Br)c2c(Cl)c(Cl)c(Cl)c(Cl)c21`, the AC50 (usually the midpoint of the concentration-response curve, whichever way the signal moves) in assay [1] was 62.2 µM (active); in [2], 5.13 µM (active); in assay [4], 50.2 µM (active); in assay [7], 17 µM (active); in assay [10], 87.5 µM (active); in assay [11], 26.1 µM (active). Further, the AC50 in [12] is 58.4 µM (active); in assay [13], 16.4 µM (active). In addition, the result in [3], in assay [5], in assay [6], in [8], in [9] and in assay [14] was inactive. Besides, the result in assay [19], in [15], in assay [16], in assay [20] and in assay [18] was inactive.

Regarding `C=CC(=O)OCC(O)COc1ccccc1` (stereo not given), the AC50 was 41.2 µM (active) in assay [1], 26.3 µM (active) in assay [5], 26.2 µM (active) in assay [13] and 24.3 µM (active) in assay [16]. The compound was called inactive in assay [2], in assay [3], in assay [4], in assay [6], in assay [7] and in assay [8]. Further, the compound was classed as inactive in assay [9], in assay [10], in [11], in assay [12] and in assay [14].

For `Nc1cc(Cl)c(O)c(Cl)c1`, the AC50 in assay [1] was 136 µM (active); in [2], 24.8 µM (active); in [3] it was 45.3 µM (active); in [4] it was 60.2 µM (active); in assay [7] it was 130 µM (active); in assay [10], 64.2 µM (active). Moreover, the AC50 in assay [13] is 70.7 µM (active). For the same compound, the call in [5], in assay [6], in assay [8], in assay [9], in [11] and in assay [12] was inactive. The result in assay [19], in assay [15], in [16], in assay [17] and in assay [18] was inactive.
